Measured values: PubChem BioAssay
Active and inactive are the calls of the source. Unless noted, the rule behind the calls is not given here.

Key:
[1] = compounds binding Alexa647 anti-His antibody – biochemical, small-molecule microarray, 635 nm fluorescence, artefact control for SMM control protein annotation, primary screen (AID 1128); conditions: higher = more signal;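 note: score merges feature fluorescence with signal-to-noise for each printed compound spot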
[2] = test system: Human papillomavirus type 1a E7 protein (residues 1-88); test: HPV1a E7 small-molecule binders, primary screen, biochemical, small-molecule microarray, residues 1-88, 635 nm (AID 1129); conditions: small-molecule microarray binding, fluorescence 635 nm; higher = more signal
[3] = molecular target: Focal adhesion kinase 1 (Homo sapiens) (UniProt Q05397); test: PTK2 protein binding on printed compound slides – biochemical, small-molecule microarray, 635/667 nm fluorescence, BSA, DTT, primary screen (AID 1130); conditions: 635 nm fluorescence, higher = more signal;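 note: composite of spot emission at 667 nm and signal to noise over triplicate slides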
Sequence of Focal adhesion kinase 1 (Homo sapiens) (Q05397 whole entry, looked up): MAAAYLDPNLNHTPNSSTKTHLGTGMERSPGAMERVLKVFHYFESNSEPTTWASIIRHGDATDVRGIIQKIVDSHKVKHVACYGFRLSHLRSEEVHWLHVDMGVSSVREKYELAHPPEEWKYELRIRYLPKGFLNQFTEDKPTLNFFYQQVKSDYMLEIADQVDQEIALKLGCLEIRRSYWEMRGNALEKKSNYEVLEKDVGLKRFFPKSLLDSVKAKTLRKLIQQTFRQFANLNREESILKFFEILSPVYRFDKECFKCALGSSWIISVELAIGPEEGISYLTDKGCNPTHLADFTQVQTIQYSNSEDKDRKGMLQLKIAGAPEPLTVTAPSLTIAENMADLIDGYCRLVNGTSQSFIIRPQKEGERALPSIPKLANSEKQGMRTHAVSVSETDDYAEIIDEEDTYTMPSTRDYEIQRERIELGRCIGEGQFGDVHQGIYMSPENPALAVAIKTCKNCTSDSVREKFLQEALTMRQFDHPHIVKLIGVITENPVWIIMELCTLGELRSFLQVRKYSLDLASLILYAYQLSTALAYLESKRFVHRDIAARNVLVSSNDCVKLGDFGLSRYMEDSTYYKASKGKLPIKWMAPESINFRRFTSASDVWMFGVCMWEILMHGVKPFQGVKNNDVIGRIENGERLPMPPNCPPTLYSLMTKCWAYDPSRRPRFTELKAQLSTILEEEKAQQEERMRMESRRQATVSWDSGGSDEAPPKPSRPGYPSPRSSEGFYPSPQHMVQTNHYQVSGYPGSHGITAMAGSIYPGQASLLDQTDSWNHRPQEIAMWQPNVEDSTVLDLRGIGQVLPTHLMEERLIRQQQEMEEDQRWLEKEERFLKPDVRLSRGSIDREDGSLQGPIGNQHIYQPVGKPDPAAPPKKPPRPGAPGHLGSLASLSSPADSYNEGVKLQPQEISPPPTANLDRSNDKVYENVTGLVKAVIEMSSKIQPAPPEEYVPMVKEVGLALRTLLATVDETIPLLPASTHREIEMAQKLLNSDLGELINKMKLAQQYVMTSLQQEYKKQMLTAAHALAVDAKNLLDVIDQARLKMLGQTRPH

[4] = test system: Fibrinogen (Alexa647-labelled); test: Alexa647-fibrinogen binding to printed small molecules – biochemical, small-molecule microarray, 635/667 nm fluorescence, artefact control for SMM control-protein annotation, profiling panel (AID 1131); conditions: fibrinogen-A647 binding fluorescence, higher = more signal;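 note: z-score merges 667 nm fluorescence with per-spot signal-to-noise over triplicate slides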
[5] = molecular target: Follistatin (Homo sapiens) (UniProt P19883); test: FST protein binding to printed compounds – biochemical, small-molecule microarray, 635/667 nm fluorescence, primary screen (AID 1132); conditions: 635 nm fluorescence, higher = more signal
Sequence of Follistatin (Homo sapiens) (P19883 whole entry, looked up): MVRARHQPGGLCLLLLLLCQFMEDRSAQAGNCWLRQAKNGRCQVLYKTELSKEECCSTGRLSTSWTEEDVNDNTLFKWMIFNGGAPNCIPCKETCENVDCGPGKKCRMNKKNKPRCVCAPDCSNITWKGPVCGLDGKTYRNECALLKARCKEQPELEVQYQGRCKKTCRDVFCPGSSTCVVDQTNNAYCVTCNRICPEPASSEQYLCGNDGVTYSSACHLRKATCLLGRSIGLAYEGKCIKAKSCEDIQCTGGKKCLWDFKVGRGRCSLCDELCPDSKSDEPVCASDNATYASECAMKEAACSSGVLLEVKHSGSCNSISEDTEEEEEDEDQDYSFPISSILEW

[6] = molecular target: Fibroblast growth factor 2 (Homo sapiens) (UniProt P09038); test: basic fibroblast growth factor binding to printed compounds – biochemical, small-molecule microarray, 635/667 nm fluorescence, primary screen (AID 1133); conditions: FGF2, fluorescence 635/667, higher = more signal
Sequence of Fibroblast growth factor 2 (Homo sapiens) (P09038 whole entry, looked up): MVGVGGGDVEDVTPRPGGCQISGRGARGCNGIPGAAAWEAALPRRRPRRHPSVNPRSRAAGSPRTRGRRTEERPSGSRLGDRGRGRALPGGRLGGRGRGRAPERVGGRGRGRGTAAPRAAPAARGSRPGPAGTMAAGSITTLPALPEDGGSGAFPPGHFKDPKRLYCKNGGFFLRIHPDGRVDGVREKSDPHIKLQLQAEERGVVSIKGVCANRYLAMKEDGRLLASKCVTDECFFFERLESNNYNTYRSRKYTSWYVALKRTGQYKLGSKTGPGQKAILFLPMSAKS

[7] = JC-1 mitochondrial potential readout, lung cancer cells – cell-based, A549, JC-1 fluorescence, basal, 24 h, 100 nL, profiling panel (AID 1138); conditions: higher = more signal;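 note: A549 lung adenocarcinoma cells under basal conditions with no added stimulus; test concentration not given here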
Lefty1 = Lefty1 protein binding to printed compounds – biochemical, small-molecule microarray, 635/667 nm fluorescence, primary screen (AID 1139); conditions: fluorescence 635/667, higher = more signal
[8] = test system: wheat germ agglutinin (Triticum aestivum), Alexa647-labelled; test: Alexa647-WGA lectin binding to printed small molecules – biochemical, small-molecule microarray, 635/667 nm fluorescence, artefact control for SMM control-protein annotation, profiling panel (AID 1140); conditions: WGA-A647 binding, 635 nm fluorescence, higher = more signal;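 note: score merges 667 nm feature emission with signal to noise over triplicate slides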
[9] = molecular target: Luciferin 4-monooxygenase (Photinus pyralis) (UniProt P08659); test: inhibition of purified Photinus pyralis luciferase – biochemical, luminescence, purified enzyme, 2006 set, primary screen (AID 1141); conditions: purified firefly luciferase, SteadyGlo luminescence, 30 min; higher = more signal, called active from +8 up or from −8 down;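 note: cell-free assay with purified firefly luciferase at 100 ng per well in PBS; test concentration not given here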
Sequence of Luciferin 4-monooxygenase (Photinus pyralis) (P08659 whole entry, looked up): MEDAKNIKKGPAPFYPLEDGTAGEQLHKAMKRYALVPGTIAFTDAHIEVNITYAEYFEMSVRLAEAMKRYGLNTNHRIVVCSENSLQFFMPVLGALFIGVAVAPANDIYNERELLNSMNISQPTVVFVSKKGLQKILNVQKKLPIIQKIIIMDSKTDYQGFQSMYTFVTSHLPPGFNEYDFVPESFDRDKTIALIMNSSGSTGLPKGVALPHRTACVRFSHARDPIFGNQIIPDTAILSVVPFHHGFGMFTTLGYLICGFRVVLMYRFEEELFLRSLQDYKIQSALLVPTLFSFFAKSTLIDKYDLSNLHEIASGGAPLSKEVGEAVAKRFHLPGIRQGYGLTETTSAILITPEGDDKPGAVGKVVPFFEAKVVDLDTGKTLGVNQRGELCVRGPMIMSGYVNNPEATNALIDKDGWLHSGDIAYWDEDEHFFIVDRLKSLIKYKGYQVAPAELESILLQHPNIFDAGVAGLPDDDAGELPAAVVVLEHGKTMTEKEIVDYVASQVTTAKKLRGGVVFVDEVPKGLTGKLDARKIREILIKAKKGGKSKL

[10] = test system: Wnt5a (protein binding on small-molecule microarray); test: small molecules binding Wnt5a protein – biophysical, small-molecule microarray, 635/667 nm fluorescence, primary screen (AID 1142); conditions: 635 nm fluorescence, higher = more signal;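 note: fluorescence read at 667 nm with signal to noise per printed feature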
[11] = ATP-based viability of Huh7 replicon cells – cell-based, CellTiter-Glo luminescence, basal, 48 h, cytotoxicity control for HCV replication inhibitor project, primary screen (AID 1143); conditions: higher = more signal, called active from +8 up or from −8 down;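 note: Huh7 hepatoma cells carrying a hepatitis C replication reporter with no stimulus; test concentration not given here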
[12] = Pseudomonas biofilm growth suppression – PAO1 strain, BacTiter-Glo luminescence, LB-PBS, primary screen (AID 1144); conditions: P. aeruginosa PAO1 biofilm, 12 h, higher = more signal
[13] = basal CRE-LacZ reporter activity in PC12 – cell-based, unstimulated, primary screen (AID 1145); conditions: no forskolin, luminescence, 4.5 h, higher = more signal, called active from +8 up or from −8 down
[14] = forskolin-driven CRE-LacZ activity in PC12 – cell-based, CRE-LacZ reporter, forskolin-stimulated, primary screen (AID 1146); conditions: luminescence, 4.5 h, higher = more signal, called active from +8 up or from −8 down;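 note: PC12 cells with 6xCRE LacZ reporter stimulated by forskolin 10 µM; beta-galactosidase reporter signal reflecting CREB driven transcription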
[15] = molecular target: Streptavidin (Streptomyces avidinii) (UniProt P22629); test: compounds binding control protein streptavidin – biophysical, small-molecule microarray, 635/667 nm fluorescence, artefact control for SMM compound annotation, primary screen (AID 1147); conditions: higher = more signal;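 note: signal reflects streptavidin binding to arrayed compounds as a control protein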
Sequence of Streptavidin (Streptomyces avidinii) (P22629 whole entry, looked up): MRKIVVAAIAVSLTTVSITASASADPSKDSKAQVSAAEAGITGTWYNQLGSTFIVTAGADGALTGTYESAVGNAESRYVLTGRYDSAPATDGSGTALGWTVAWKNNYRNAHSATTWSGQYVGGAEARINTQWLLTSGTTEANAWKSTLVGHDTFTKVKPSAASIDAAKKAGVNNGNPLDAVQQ

[16] = probe aInhba binding on compound microarray – biochemical, small-molecule microarray, 635/667 nm fluorescence, primary screen (AID 1148); conditions: higher = more signal;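 note: score merges 667nm spot fluorescence with signal-to-noise for antibody binding to printed compounds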
Torsin-1A (Homo sapiens) [17] = molecular target: Torsin-1A (Homo sapiens) (UniProt O14656); test: TOR1A wild-type binding on microarray – cell lysate, small-molecule microarray, lysate, 635/667 nm, primary screen (AID 1149); conditions: COS7 hTOR1A-WT lysate, 635 nm fluorescence, higher = more signal
Sequence of Torsin-1A (Homo sapiens) (O14656 whole entry, looked up): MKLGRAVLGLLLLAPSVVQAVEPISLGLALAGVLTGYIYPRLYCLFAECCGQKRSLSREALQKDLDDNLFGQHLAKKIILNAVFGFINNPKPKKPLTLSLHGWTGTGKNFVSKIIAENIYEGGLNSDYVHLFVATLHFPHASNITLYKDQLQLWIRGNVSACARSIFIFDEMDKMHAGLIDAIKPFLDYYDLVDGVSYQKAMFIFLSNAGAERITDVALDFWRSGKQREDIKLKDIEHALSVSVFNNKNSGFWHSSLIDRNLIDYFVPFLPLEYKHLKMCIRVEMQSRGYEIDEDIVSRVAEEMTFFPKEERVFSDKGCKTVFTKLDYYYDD

Torsin-1A (Homo sapiens) [18] = molecular target: Torsin-1A (Homo sapiens) (UniProt O14656); test: torsin A mutant lysate binding on microarrays – cell lysate, small-molecule microarray, COS7 lysate, 635/667 nm fluorescence, primary screen (AID 1150); conditions: COS7 hTOR1A mutant lysate, 635 nm fluorescence, higher = more signal;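 note: score pools 667 nm emission and signal to noise measuring lysate protein binding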
[19] = test system: Sonic hedgehog protein (Shh); test: Sonic hedgehog microarray binding compounds – biochemical, small-molecule microarray, 635/667 nm fluorescence, primary screen (AID 1151); conditions: 635 nm fluorescence, higher = more signal;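 note: Shh protein binding to compounds spotted on small-molecule microarray slides; score combines spot fluorescence intensity with signal-to-noise across triplicate slides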

Structure (SMILES) | composite z-score [1] | composite z-score [2] | composite z-score [3] | composite z-score [4] | composite z-score [5] | composite z-score [6] | z-score [7] | composite z-score (Lefty1) | composite z-score [8] | z-score [9] | composite z-score [10] | z-score [11] | z-score [12] | z-score [13] | z-score [14] | composite z-score [15] | composite z-score [16] | composite z-score (Torsin-1A (Homo sapiens) [17]) | composite z-score (Torsin-1A (Homo sapiens) [18]) | composite z-score [19]
COC(=O)C[C@H]1O[C@]2(C(=O)N(Cc3ccccc3)c3ccc(NC(C)=O)cc32)[C@@H](C)[C@@H]1[Si](C)(C)c1ccc(OC)cc1 | 0.242 | 0.822 | -0.0722 | 0.483 | 0.528 | 0.52 | -0.922 | 0.68 | 0.657 | 0.531 (inactive) | 0.0998 | -0.796 (inactive) | 0.695 (inactive) | 1.84 (inactive) | -0.792 (inactive) | 0.174 | -0.251 | -0.0471 | 0.033 | 0.978
COc1ccc(C(O)C2C=CC3C(=O)N(C)C(=O)C3N2Nc2ccccc2)cc1OCc1ccccc1 (stereo not given) | 1.05 | 1.27 | 0.091 | 1.01 | 0.336 | -0.0667 | -0.295 | 0.0084 | 1.34 | -0.51 (inactive) | 0.0512 | 0.142 (inactive) | -0.292 (inactive) | 1.21 (inactive) | -0.389 (inactive) | 0.863 | 0.0528 | 0.155 | 0.992 | -0.237
COCCOC(=O)N1C(=O)[C@@]2(c3cc(C#CCNC(N)=O)ccc31)[C@H](C(=O)N1CCc3cc(OC)c(OC)cc3C1)[C@H]1C(=O)O[C@H](c3ccccc3)[C@H](c3ccccc3)N1[C@@H]2c1ccc(OCCO)cc1 | 0.101 | 0.158 | -0.0354 | 0.108 | 1.3 | 1.41 | -1.49 | 0.881 | 0.385 | -0.553 (inactive) | 0.506 | -0.352 (inactive) | -1.42 (inactive) | -1.56 (inactive) | -0.549 (inactive) | 0.287 | -0.418 | -0.136 | 0.237 | 1.95
CC(C)C[C@@H]1NC(=O)[C@H]2C[C@@H](C(=O)NCCCCCCNC(=O)CS)[C@@H](c3cccc(OCCO)c3)N2C1=O | 1.19 | 1.21 | 0.236 | 0.855 | 1.43 | 1.64 | 1 | 1.57 | 0.96 | -1.05 (inactive) | 1.35 | 0.263 (inactive) | -0.436 (inactive) | -1.49 (inactive) | -1.47 (inactive) | 0.357 | 0.0574 | 1.53 | 1.67 | 2.13
NCCCCCCNC(=O)[C@H]1C[C@H]2C(=O)NCC(=O)N2[C@H]1c1cccc(OCCO)c1 | 0.869 | 0.858 | 0.215 | 0.794 | 1.24 | 1.55 | 1.85 | 1.04 | 1.08 | -1.7 (inactive) | 0.363 | 0.0443 (inactive) | 0.0567 (inactive) | -0.675 (inactive) | -0.405 (inactive) | 0.485 | -0.128 | 1.16 | 0.872 | 1.61
[N-]=[N+]=NCc1ccccc1C[C@]1(C(=O)NCC(O)CO)N=C(c2ccc(OCCCO)cc2)O[C@H]1c1ccccc1N=[N+]=[N-] (stereo not given in full) | 2.99 | 1.12 | 1.66 | 0.188 | -0.181 | -0.189 | 1.63 | -0.923 | 0.541 | -6.49 (inactive) | 0.376 | -2.54 (inactive) | -0.000841 (inactive) | 0.241 (inactive) | -1.78 (inactive) | 0.22 | 0.403 | 0.26 | 0.67 | -1.48
COCCCNC(=O)[C@@]1(C)c2ccccc2C(=O)N(Cc2cc(C(F)(F)F)cc(C(F)(F)F)c2)[C@H]1c1ccc(CO)cc1 | -0.12 | -0.203 | 0.295 | 0.207 | -0.672 | -1.5 | 0.509 | -0.191 | 0.0593 | 1.16 (inactive) | -0.676 | -2.82 (inactive) | -0.417 (inactive) | 0.468 (inactive) | 0.243 (inactive) | -0.673 | -0.0675 | -1.37 | -1.27 | -0.207
C=CCNC(=O)[C@H]1[C@@H]2C(=O)O[C@@H](c3ccccc3)[C@@H](c3ccccc3)N2[C@@H](c2ccc(O)cc2)[C@]12C(=O)N(C(=O)OCCOC)c1ccc(C#CCCO)cc12 | 1.03 | -0.0757 | 0.38 | 0.288 | 0.448 | 0.748 | 0.956 | -0.0874 | -0.163 | -0.923 (inactive) | 0.317 | -0.185 (inactive) | -0.176 (inactive) | -0.141 (inactive) | 0.567 (inactive) | -0.0841 | -0.0954 | 0.846 | 0.432 | 1.08
COC(=O)[C@@]1(Cc2ccccc2N=[N+]=[N-])COC(c2ccc(OCCCO)cc2)=N1 | 1.19 | 1.16 | 0.676 | 0.492 | 1.27 | 0.3 | 0.719 | -0.57 | 0.439 | -1.93 (inactive) | 0.193 | -2.44 (inactive) | 0.335 (inactive) | 0.675 (inactive) | 1.68 (inactive) | 0.175 | -0.0639 | 0.678 | 1.17 | -0.0614
